Experimental data as given in PubChem BioAssay AID485360 (National Center for Advancing Translational Sciences (NCATS), 2010).
The campaign covered roughly 230,000 compounds. About 1,500 (0.65%) were called active. Entries that show only a call come without a potency. About 3% were inconclusive and are not listed. This is one part of a sample in which actives are shown more often than they occur. Calls follow the shape of the dose curve; as a rule, active = well fitted inhibition curve with a large enough effect; inconclusive = small, poorly fitted or top-dose-only effect; inactive = no such curve, though single readings can be large or run the other way.

biological target: Lethal(3)malignant brain tumor-like protein 1 (Homo sapiens) (UniProt Q9Y468); assay: qHTS Assay for the Inhibitors of L3MBTL1; conditions: AlphaScreen L3MBTL1–H3K9me1 peptide binding; series mostly up to 57.1 µM; also: nearly all actives have a fitted effect of over 60% in size
From the text: The histone code is comprised of many post-translational modifications that occur mainly in histone tail peptides. The identity and location of these marks are read by a variety of histone binding proteins that are emerging as important regulators of cellular differentiation and development and are increasingly being implicated in numerous disease states. Small molecule probes that disrupt the interaction between histone binding proteins and chromatin would enable a systematic chemical biology study of proteins that read the histone code and could potentially reveal new targets for drug discovery. However, no such small molecules are known. This dearth of quality molecular probes can largely be attributed to the novelty of the target class and the lack of screening assays. This proposal details the development of the first high-throughput screening assay for the discovery of inhibitors of methyl-lysine binding proteins and how it can be be used to initiate a full-scale discovery effort for antagonists of histone binding proteins. Specifically, this work focuses on an AlphaScreen(tm)-based HTS assay for Malignant Brain Tumor (MBT) domain-containing proteins, which bind to the lower methylation states of lysine residues present in histone tail peptides.
To each well, 2 uL of L3MBTL1 protein (final 50 nM) and 1 uL biotinylated histone peptide monomethylated at Lys9 [b-AHA-H3(1-15)K9me1] (final 75 nM) was added using a nanoliter dispenser. Formation of a protein-peptide complex proceeded at room temperature for 30 min. A Kalypsys pin-tool was employed to transfer 23 nL of library compound solution in DMSO to each well. Cefsulodin, found in a pilot screen of the LOPAC library to be a weak inhibitor of L3MBTL1 binding, was used as an intraplate control with a 16-point titration in duplicate. Following a 30 min incubation of the protein-peptide complex with compounds at room temperature, a mixture of 40 ug/mL each streptavidin-coated donor and nickel chelate acceptor AlphaScreen beads (final 10 ug/mL) was added in a 1 uL dispense for a final volume of 4 uL. Plates were incubated, protected from the light for 30 min at room temperature. Microplates were then be read on an EnVision multilabel plate reader using the 1,536 plate HTS AlphaScreen aperture (excitation time 80 ms, measurement time 240 ms).
Potency is read from the fitted curve at half-maximal effect.

Sequence of Lethal(3)malignant brain tumor-like protein 1 (Homo sapiens) (Q9Y468 whole entry, looked up): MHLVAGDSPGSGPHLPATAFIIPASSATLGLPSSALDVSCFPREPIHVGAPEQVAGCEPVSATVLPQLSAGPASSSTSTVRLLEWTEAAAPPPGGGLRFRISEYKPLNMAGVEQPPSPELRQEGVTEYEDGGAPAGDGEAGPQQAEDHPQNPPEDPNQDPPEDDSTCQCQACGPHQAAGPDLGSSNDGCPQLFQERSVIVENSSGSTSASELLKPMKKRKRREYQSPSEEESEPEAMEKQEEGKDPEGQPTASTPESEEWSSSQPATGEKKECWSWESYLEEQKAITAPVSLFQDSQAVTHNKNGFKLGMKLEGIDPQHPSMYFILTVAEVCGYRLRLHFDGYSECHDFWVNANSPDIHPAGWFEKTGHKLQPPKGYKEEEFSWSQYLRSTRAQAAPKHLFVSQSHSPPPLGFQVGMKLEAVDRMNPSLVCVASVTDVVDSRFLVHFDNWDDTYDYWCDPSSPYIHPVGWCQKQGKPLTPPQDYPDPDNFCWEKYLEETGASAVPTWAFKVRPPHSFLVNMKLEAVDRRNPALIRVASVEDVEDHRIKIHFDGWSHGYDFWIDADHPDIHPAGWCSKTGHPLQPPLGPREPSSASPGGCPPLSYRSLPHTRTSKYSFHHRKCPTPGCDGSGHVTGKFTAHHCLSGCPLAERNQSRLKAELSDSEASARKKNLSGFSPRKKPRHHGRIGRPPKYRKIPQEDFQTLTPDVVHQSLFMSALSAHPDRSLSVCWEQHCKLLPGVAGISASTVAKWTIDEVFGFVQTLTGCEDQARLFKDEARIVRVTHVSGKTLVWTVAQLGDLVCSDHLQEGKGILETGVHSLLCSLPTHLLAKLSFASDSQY

Row | Compound | Potency
1 | Cc1ccccc1N1C(=O)NC(=O)/C(=C\c2cc(C)n(C)c2C)C1=O | inactive
2 | Cc1cccc(N2C(=O)NC(=O)/C(=C\c3cnn(-c4ccccc4)c3)C2=O)c1 | inactive
3 | Cc1c(Oc2cc(NN3CCCCC3)c([N+](=O)[O-])cc2[N+](=O)[O-])cccc1[N+](=O)[O-] | inactive
4 | CN(C)CCN(CC1CCCN(Cc2ccccc2F)C1)C(=O)Cc1ccc(F)c(F)c1 (stereo not given) | inactive
5 | O=C(NC(=S)N1C[C@H]2C[C@H](C1)c1cccc(=O)n1C2)c1ccc(F)cc1 | inactive
6 | CCN(CC)C(=O)Oc1ccc(NC(=O)N2CCOCC2)cc1 | inactive
7 | COC(=O)C1=C(c2ccc(F)cc2OCc2ccccc2)C[C@@H]2CC[C@H]1N2C(=O)NCc1ccc(OC)c(OC)c1 | inactive
8 | COc1cccc(N2C(=O)NC(=O)/C(=C\c3ccc([N+](=O)[O-])s3)C2=O)c1 | 20 µM (active)
9 | COC(=O)C1=C(c2ccc(C(C)=O)cc2)C[C@@H]2CC[C@H]1N2C(=O)NCCNC(C)=O | inactive
10 | O=c1[nH]c(O)c(C=Nc2cc(F)cc(F)c2)c(=O)[nH]1 | inactive
11 | COC(=O)[C@@H]1C(OC(=O)c2ccccc2)CC2CCC1N2C (stereo not given in full) | inactive
12 | Cc1ccc(-n2c(C)cc(/C=C3\C(=O)NC(=O)N(C)C3=O)c2C)cc1C | inactive
13 | O=C(c1ccccc1[N+](=O)[O-])N1CCC2(CC1)OCCO2 | inactive
14 | Cc1ccnc(-n2c(C)cc(/C=C3\C(=O)NC(=S)N(C)C3=O)c2C)c1 | inactive
15 | COC(=O)C1=C(c2ccc(F)cc2F)C[C@@H]2CC[C@H]1N2C(=O)NC1CC1 | inactive
16 | Cc1nc2ccccc2c(=O)n1-c1ccc(Cl)cc1Cl | inactive
17 | CN(C)C(=O)Oc1ccc(NC(=O)N2CCOCC2)cc1 | inactive
18 | Cc1cc(/C=C2/C(=O)NC(=O)N(Cc3ccco3)C2=O)c(C)n1-c1ccc(C(=O)O)cc1 | 15.8 µM (active)
19 | O=C1NC(=O)N(c2ccc(F)cc2)C(=O)/C1=C/c1ccc2c(c1)CCCN2Cc1ccccc1 | inactive
20 | C[C@]12CCC3C(CC[C@H]4C[C@@H](O)CC[C@]34C)C1C[C@@H](O)[C@H]2O (stereo not given in full) | inactive
21 | Oc1ccc2c3c1OC1[C@H](O)CC[C@@]4(O)[C@@H](C2)N(CC2CC2)CC[C@]314 (stereo not given in full) | inactive
22 | COC(=O)C1=C(c2ccc3ccccc3c2)C[C@@H]2CC[C@H]1N2C(=O)NCCO | inactive
23 | COCCNC(=O)CN1C2CCC1CC(O)(c1cccnc1)C2 (stereo not given) | inactive
24 | CCN(CC)c1ccc([N+](=O)[O-])c2cccnc12 | 10 µM (active)
25 | O=C1NC(=O)N(c2ccccc2)C(=O)/C1=C/c1ccc([N+](=O)[O-])s1 | 17.8 µM (active)
26 | COC(=O)C1=C(c2ccc(Cl)c(C(F)(F)F)c2)C[C@@H]2CC[C@H]1N2C(=O)NC1CC1 | inactive
27 | COc1ccc(-c2nn(CCC#N)cc2C(=O)Nc2ccc(C(C)=O)cc2)cc1 | inactive
28 | Cn1cc(C(=O)OCC(=O)N2CCCC2)c2ccccc21 | inactive
29 | Cc1c(C(=O)O)cccc1-n1c(C)cc(/C=C2\C(=O)NC(=O)N(c3ccc4c(c3)OCO4)C2=O)c1C | 14.1 µM (active)
30 | O=C(OCC1O[C@@H](OC(=O)c2cc(O)c(O)c(O)c2)[C@@H](OC(=O)c2cc(O)c(O)c(O)c2)[C@@H](OC(=O)c2cc(O)c(O)c(O)c2)[C@@H]1OC(=O)c1cc(O)c(O)c(O)c1)c1cc(O)c(O)c(O)c1 (stereo not given in full) | 0.178 µM (active)
